Screening results deposited in PubChem BioAssay by National Center for Advancing Translational Sciences (NCATS).
ELG1 repair inh: qHTS screen for small molecules that inhibit ELG1-dependent DNA repair in human embryonic kidney (HEK293T) cells expressing luciferase-tagged ELG1. actives 2.3% (n = 330,000). AID 504467, 2011. HEK293T ELG1-luciferase reporter, luminescence, 16 h; DNA damage induced by 5-fluorouridine. Potency, µM (doses to about 46.1 µM), usual class: inhibitors; also: nearly all actives have a fitted effect of over 55% in size
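In this reporter screen, reduction of luminescence relative to DMSO vehicle indicated activity. Compounds and 5-fluorouridine were added together to 2,000 cells per well, incubated for 16 hr at 37 °C, then developed with ONE-Glo.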
TRPV1 PAM: HTS Assay for Compounds that Act as Potentiators of the Vanilloid Receptor 1; Transient receptor potential cation channel subfamily V member 1 (Homo sapiens), Q8NER1; TRPV1-expressing cells, Fluo-8 calcium influx, capsaicin EC20 potentiation; potentiation, % at 8.33 µM; actives 0.02% (n = 320,000); AID 540277, 2011; in the data active = potentiation above about 80%; inconclusive = between about 30% and that limit
Target sequence (Q8NER1 whole entry, looked up): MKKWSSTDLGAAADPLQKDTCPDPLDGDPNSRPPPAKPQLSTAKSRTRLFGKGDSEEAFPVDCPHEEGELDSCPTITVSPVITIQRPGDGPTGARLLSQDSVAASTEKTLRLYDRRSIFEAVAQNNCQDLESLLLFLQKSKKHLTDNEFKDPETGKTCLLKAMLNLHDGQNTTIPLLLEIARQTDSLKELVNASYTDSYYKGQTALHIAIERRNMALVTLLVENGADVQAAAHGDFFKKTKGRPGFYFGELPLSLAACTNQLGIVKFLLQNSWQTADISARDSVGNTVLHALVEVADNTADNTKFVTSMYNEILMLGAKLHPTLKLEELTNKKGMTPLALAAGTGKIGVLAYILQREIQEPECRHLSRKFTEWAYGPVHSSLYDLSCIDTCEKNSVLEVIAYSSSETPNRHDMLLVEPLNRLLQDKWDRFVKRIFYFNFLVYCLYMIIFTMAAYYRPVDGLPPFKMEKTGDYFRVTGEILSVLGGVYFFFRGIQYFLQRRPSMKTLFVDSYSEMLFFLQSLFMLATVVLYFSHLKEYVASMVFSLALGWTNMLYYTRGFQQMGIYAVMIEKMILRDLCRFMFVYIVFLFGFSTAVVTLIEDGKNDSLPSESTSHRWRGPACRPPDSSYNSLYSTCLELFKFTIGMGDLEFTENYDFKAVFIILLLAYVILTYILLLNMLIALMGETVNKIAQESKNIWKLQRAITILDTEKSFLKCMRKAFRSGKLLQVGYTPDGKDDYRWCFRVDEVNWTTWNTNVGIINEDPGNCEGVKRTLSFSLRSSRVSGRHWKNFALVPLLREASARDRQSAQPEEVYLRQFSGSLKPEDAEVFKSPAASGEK
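Fluo-8 calcium influx in TRPV1-expressing cells, kinetic read (ex 480/em 520 nm). Compound added and read 3 min for agonist activity, followed by capsaicin at EC20 final and 2 min further read for enhancement.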
FUS yeast rescue: qHTS for Suppressors of FUS Proteinopathy: Primary screen using FUS-linked yeast assay; S. cerevisiae FUS-expressing, growth rescue, OD600, 24 h; Potency, µM (titrated, usually from 76.6 µM), hits mostly activators; actives 0.24% (n = 390,000); AID 1347120, 2019; also: nearly all actives have a fitted effect of over 55% in size
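Absorbance at 600 nm, taken 24hr after compound addition, measured rescue of FUS-yeast growth at 30C. Induction used 2% galactose with seeding at OD 0.005. Controls: CP55940 from 92uM final, DMSO only.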
Giardia killer: Small Molecules that selectively kill Giardia lamblia: qHTS | AID 540267, 2011 | Giardia lamblia trophozoite viability | activity change, % at 7.66 µM, hits read low | actives 0.15% (n = 340,000); in the data active = activity change below about -80%; inconclusive = between about -30% and that limit;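 also: parasites exposed to compound for two days anaerobically before the ATP read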
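Trophozoite viability was measured as ATP-dependent luminescence, read 15-30 min after reagent addition. Before that, parasites at 100 cells/well were exposed to compounds for 48 h, anaerobically, at 37 deg C.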
TRPV1 ag: HTS Assay for Compounds that Act as Agonists of the Vanilloid Receptor 1 | actives 0.19% (n = 320,000) | TRPV1-expressing cells, Fluo-8 calcium influx, agonist mode | activation, % at 8.33 µM | Transient receptor potential cation channel subfamily V member 1 (Homo sapiens), Q8NER1; in the data active = activation above about 80%; inconclusive = between about 30% and that limit
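Cells expressing TRPV1 were dye-loaded with Fluo-8 and read kinetically: 10 s baseline, 3 min after compound (agonist portion), then 2 min after EC20 capsaicin (allosteric enhancer portion). Calcium-bound dye fluorescence at 480/520 nm.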
A number is an active result; – = inactive; ? = inconclusive; · = no result given; ! = not active in a repeat. In the library only some 2.3% were active in any assay of this set; here they are far more common. Unless noted, calls follow the shape of the dose curve; as a rule, active = well fitted curve in the direction sought with a large enough effect; inconclusive = small, poorly fitted or top-dose-only effect, or another doubt; inactive = no such curve, though single readings can be large; an effect the other way counts as inactive or inconclusive.

SMILES	ELG1 repair inh	TRPV1 PAM	FUS yeast rescue	Giardia killer	TRPV1 ag
COc1cc(-c2cc(C(=O)OCC(=O)NC3CC3)c3ccccc3n2)cc(OC)c1OC	11.6µM	·	–	–	·
Cc1nc2cc(F)ccc2n1C1CCN(C(=O)c2c(F)cccc2F)CC1	?	–	–	–	–
Cc1ccc(C)c(Cn2nnc3c(=O)[nH]c(C4CCN(S(=O)(=O)c5ccc(S(=O)(=O)NC6CC6)cc5)CC4)nc32)c1	16µM	–	?	–	–
Nc1nc(NCc2ccccc2)nc(NCc2ccccc2)c1[N+](=O)[O-]	–	–	·	–	–
Cc1ccc(S(=O)(=O)Cn2nnnc2C(C(C)C)N2CCN(c3nc4ccccc4s3)CC2)cc1 (configuration not stated)	18µM	–	–	–	–
CN(C)S(=O)(=O)Oc1ccc(C(=O)Nc2cccc(C(F)(F)F)c2)cc1	21µM	–	–	–	?
COc1cccc(/C=N/NC(=O)c2ccc(CN3c4cccc5cccc(c45)S3(=O)=O)cc2)c1	?	–	·	–	–
Cc1cc(C)c[n+](C2=C([O-])c3ccccc3C(=O)/C2=N\S(=O)(=O)c2cccs2)c1	12µM	–	–	–	–
Cc1cccc(N2CCN(C(=O)C3CCN(S(=O)(=O)c4c(C)noc4C)CC3)CC2C)c1 (configuration not stated)	20.6µM	?	–	–	–
O=C(NC(=S)Nc1cccnc1)c1cccc(Cl)c1	·	·	–	·	·
CCn1c(CCNC(=O)c2cccs2)nnc1SCC(=O)Nc1cccc(Cl)c1	·	·	–	–	·
COC(=O)c1ccc(N2CCCCC2)c(NC(=O)c2ccco2)c1	23µM	–	–	–	?
O=C(Nc1ccccc1N1CCOCC1)c1ccc(Cl)c(S(=O)(=O)NCc2ccco2)c1	16µM	–	–	–	–
O=C(Nc1ccc(N2CCOCC2)c(S(=O)(=O)Nc2ccccc2Cl)c1)c1ccccc1	18µM	–	–	–	?
CCC(=O)Nc1ccc(N2CCN(C(=O)c3ccco3)CC2)c(Cl)c1	?	–	–	–	–
COc1ccc(-c2sc3ccc(N4CCOCC4)cc3c2C#CCO)cc1	5.17µM	·	–	–	·
O=C(CSc1nc2[nH]c(=O)cc(O)c2s1)Nc1nncs1	·	·	–	–	·
Cc1cnc(NC(=O)c2ccc3c(c2)OCCO3)s1	?	–	–	-91	?
COc1ccc(NS(=O)(=O)c2cccc(NC(=O)C3=NN(c4ccccc4)C(=O)CC3)c2)cc1	9.2µM	–	?	–	–
CCn1cc(C(=O)N(C)c2ccc(OC)cc2OC)c2cc(OC)c(OC)cc2c1=O	15µM	–	–	–	–
N#CC1(C#N)CC(C=O)=C(N)C1(C#N)CC(=O)C12CC3CC(CC(C3)C1)C2 (configuration not stated)	16µM	–	–	–	–
C[C@H](CO)N1C[C@H](C)[C@@H](CN(C)S(=O)(=O)c2ccccc2)Oc2c(NC(=O)NC3CCCCC3)cccc2C1=O	?	·	32µM	–	·
CCOC(=O)c1nnn(-c2nc(N3CCCC3)nc(N3CCCC3)n2)c1-c1ccccc1	–	–	–	–	–
CCCCSCCCNC(=O)c1cn(CC)c2ccc(S(=O)(=O)N(C)C3CCCCC3)cc2c1=O	·	·	–	·	·
CCS(=O)(=O)N1CCC(c2nc(-c3ccc(C(F)(F)F)cc3)no2)CC1	6.3µM	–	–	–	–
SMILES	ELG1 repair inh	TRPV1 PAM	FUS yeast rescue	Giardia killer	TRPV1 ag
COc1ccc(C2(CNC(=O)C(=O)Nc3cccc(C(F)(F)F)c3)CCCC2)cc1OC	·	·	–	·	·
CCCCNC(=O)CSc1nc2ccc(Nc3nc(N4CCOCC4)nc(N4CCOCC4)n3)cc2s1	5.8µM	–	?	–	–
COc1ccc(OC)c(CNC(=O)c2nn(-c3ccc(OC)c(Cl)c3)c(=O)c3c2c2ccccc2n3C)c1	·	·	–	·	·
O=C(NC1CCC1)c1ccc(C#Cc2cccc(F)c2)nc1	·	·	–	·	·
Cc1ccc(C)c(CNC(=O)CN2C(=O)CSc3ccc(S(=O)(=O)N(C)C)cc32)c1	·	·	–	·	·
CC(=O)Nc1cccc(-c2nnc(SCC(=O)c3cc([N+](=O)[O-])ccc3Cl)o2)c1	·	·	13µM	·	·
CCN1CCN(CC(=O)Nc2cc(S(=O)(=O)N3CCCCC3)ccc2Cl)CC1	–	·	–	–	·
C=CC[C@@H](CC(=O)N[C@H](CO)Cc1ccccc1)C(=O)N[C@H](COC(=O)[C@@H](CC=C)CC(=O)OC(C)(C)C)Cc1c[nH]c2ccccc12	?	·	?	–	·
O=C(N/N=C/c1ccc(-c2cccc([N+](=O)[O-])c2)o1)c1ccccc1O	?	–	–	?	–
O=C(c1cccn1-c1nnc(N2CCCCC2)s1)N1CCN(c2ccccc2)CC1	·	·	–	·	·
Cc1ccc(-c2[nH]ncc2CNCc2ccc(CN(C)C)cc2)cc1	·	·	·	–	·
COc1ccc(Br)cc1CN(C)C(C)C(=O)Nc1cccc(C(C)=O)c1 (configuration not stated)	26µM	–	–	–	?
N#Cc1cccc(NC(=O)c2cc(C3CCCCN3C(=O)c3cccs3)on2)c1 (configuration not stated)	·	·	–	·	·
COc1cc(NC(=O)C2CCN(S(=O)(=O)c3c(C)noc3/C=C/c3c(C)cc(C)cc3C)CC2)cc(OC)c1	·	·	–	·	·
COc1ccc(-c2cn3nc(N4CCCC(C(=O)Nc5cc(Cl)ccc5OC)C4)sc3n2)cc1 (configuration not stated)	·	·	–	·	·
Cc1cccc(NC(=S)N/N=C/c2cccc(O)c2)c1C	18.3µM	–	–	–	–
COc1ccc(C2c3c(-c4ccccc4O)n[nH]c3C(=O)N2CCc2ccc(OC)c(OC)c2)cc1 (configuration not stated)	2.8µM	–	–	–	–
COc1cc(-c2nnc(-c3cc(OC)c(OC)c(OC)c3)o2)cc(OC)c1OC	8.2µM	–	–	–	–
Cc1ccc(C(=O)N2CCN(c3ccccc3)CC2)cc1S(=O)(=O)N1CCCC1	16µM	–	–	–	–
CN(C)S(=O)(=O)c1cccc(NC(=O)COc2ccc(C(=O)c3ccccc3)cc2)c1	13µM	–	–	–	–
CN(C)c1ccc2nc3ccc(=[N+](C)C)cc-3sc2c1	0.73µM	–	?	–	–
COc1ccc2[nH]c3c(c2c1)CCN1C(=O)C(CC(=O)NCC24CC5CC(CC(C5)C2)C4)C[C@H](C(=O)N2CCCCC2)[C@@]31C (some centres not stated)	13µM	·	?	–	·
CCn1cc(C(=O)N(C)c2cc(C)ccc2OC)c2cc(OC)c(OC)cc2c1=O	?	–	–	–	–
CC(C)(C)[C@H]1COC(=O)[C@@H](Cc2ccc(F)cc2)CC/C=C/C[C@@H](CC(=O)N[C@@H](CO)Cc2ccccc2)C(=O)N1	25.9µM	·	?	–	·
Cc1ccc(NC(=O)C2CCN(S(=O)(=O)c3cccc4nsnc34)CC2)cc1	·	·	–	·	·
Cc1ccc([N+](=O)[O-])cc1NC(=O)c1ccc2c(c1)OCO2	–	–	–	–	–
